BaF3 parental: reduces parental Ba/F3 cell viability, JAK2V617F counter-screen. inhibition, % at 5.6 µM. CellTiter-Glo ATP luminescence. 220,000 compounds, 1.1% hits;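 active = inhibition above a per-campaign cutoff, the mean inhibition of all tested compounds plus 3 SD, cut at about 27% in these data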;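 also: 0% = DMSO wells and 100% = JAK Inhibitor I control wells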
KLF5 inhibitor: kruppel-like factor 5 inhibition | AID 1700 | inhibition, % at 5 µM | DLD-1 KLF5 promoter-luciferase reporter, luminescence | 290,000 compounds, 0.23% hits;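 active = inhibition above a per-plate limit of that plate's mean compound inhibition plus 3 SD, cut at about 60% in these data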;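 also: 0% = DMSO wells and 100% = LY294002 at 200 µM; higher means less KLF5 promoter-driven luciferase light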
Ba/F3 V617F tox: reduce viability of Ba/F3 cells dependent on JAK2V617F. AID 1446. 220,000 compounds, 1.1% hits. inhibition, % at 5.6 µM. Ba/F3 EpoR-JAK2V617F viability, ATP luminescence;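 active = inhibition above the campaign mean plus 3 SD over all tested compounds, cut at about 24% in these data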;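 also: cytokine-independent growth of Ba/F3 cells driven by EpoR plus mutant JAK2; 0% = DMSO-treated cells and 100% = JAK inhibitor I control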
aSyn UTR inh: MLPCN primary screen, SNCA 5' untranslated region. inhibition, % (tested at 7.5 µM). 300,000 compounds, 0.82% hits. alpha-synuclein 5'UTR reporter, inhibitor activity; in the data active = inhibition above about 60%;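 also: H4 neuroglioblastoma cells stably carrying SNCA 5'UTR luciferase fusion; 0% = DMSO wells and 100% = positive control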
IEC-6 tox: kills IEC-6 intestinal cells in KLF5 counter-screen; 290,000 compounds, 0.78% hits; inhibition, % at 5 µM; IEC-6 cytotoxicity, luminescence viability; in the data active = inhibition above about 22%;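 also: 0% = plate median of test compound wells and 100% = cytotoxic reference compound wells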
APP transl inh: APP translation inhibition. SH-SY5Y APP 5'UTR-luciferase reporter, luminescence. inhibition, % at 2 µM. 190,000 compounds, 0.82% hits;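 active = inhibition above a set limit, derived from the sample mean plus 3 SD, cut at about 45% in these data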
BaF3 parental 2: counter-screen for JAK2V617F inhibitors: parental Ba/F3 viability inhibitors; shares compounds with Ba/F3 V617F tox; CellTiter-Glo luminescence; cells kept alive by added IL-3; inhibition, % at 5.6 µM; 580 compounds, 31% hits;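 active = cell growth inhibition above the hit limit set in the earlier mutant JAK2 cell screen, cut at about 27% in these data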;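 also: plate controls were DMSO-treated cells for no effect and JAK Inhibitor I control wells for full effect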
JAK2V617F conf: confirmation: loss of viability in JAK2V617F-dependent Ba/F3 cells; shares compounds with Ba/F3 V617F tox; Ba/F3 EpoR-JAK2V617F viability, CellTiter-Glo luminescence; inhibition, % at 5.6 µM; 580 compounds, 66% hits; AID 1521;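 active = mean inhibition above the hit cutoff derived in the earlier primary screen, cut at about 25% in these data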;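 also: 0% = DMSO-treated cells and 100% = JAK inhibitor I control wells; higher means lower luminescence from reduced cell ATP and viability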
Active calls of the source: *; / = no result given. A selection: hits, their analogues and other compounds. The true share with any hit is near 2.1%.

SMILES	BaF3 parental	KLF5 inhibitor	Ba/F3 V617F tox	aSyn UTR inh	IEC-6 tox	APP transl inh	BaF3 parental 2	JAK2V617F conf
C=CCn1c(Sc2ncc([N+](=O)[O-])s2)n[nH]c1=O	25	-4	77*	-11	11	/	-4	9
Fc1ccc(-c2csc3[n+]2CCS3)cc1	2	-12	-1	2	4	3	/	/
O=C(NCC1CCCO1)c1cccc(N2C(=O)C3C4C=CC(C4)C3C2=O)c1 (centres undefined)	1	-12	96*	-12	-6	-4	-6	-5
CC(=O)Nc1nc(NCc2ccccc2Cl)n(-c2ccccc2)n1	/	-16	/	15	-6	/	/	/
CCc1nc(N=C(N)N)nc2ccccc12	17	-46	28*	-12	3	-13	13	53*
C#CC[N+](C)(C)CC#Cc1ccccc1	11	-50	39*	9	2	-20	3	42*
Cc1nc2cc3ccccc3cc2n1C	15	-9	7	-8	0	-1	/	/
COC(=O)c1ccc(COc2ccccc2/C=C/C(=O)c2ccc(OCC(=O)O)cc2)cc1	/	-15	/	-31	1	/	/	/
CC1(C)CC(=O)C(C=NCCN2CCN(C(=S)Nc3ccc(F)cc3)CC2)=C(O)C1	5	-3	37*	-14	6	0	23	40*
COc1ccc(-c2cc(C(=O)N/N=C/c3ccc(OC)c(COCC(F)(F)C(F)F)c3)c3ccccc3n2)c(OC)c1	4	-19	49*	32	4	4	-2	6
CC(=O)n1cc(N(C(=O)CCl)c2ccc(Cl)cc2)c2ccccc21	13	-24	98*	103*	9	/	104*	98*
Cc1ccc(NC(=O)C2=C(c3ccccc3)S(=O)(=O)CCS2(=O)=O)cc1	0	2	71*	-10	7	93*	40*	99*
COc1cccc(/C=C2\SC(=S)N(c3cccnc3)C2=O)c1OC	-3	-23	1	31	12	-17	/	/
CC(C)Cn1cnc2c(=O)oc3ccccc3c21	1	-18	-1	-5	-7	3	/	/
CCOc1ccc(NC(C)=O)cc1	/	3	/	-19	-7	/	/	/
NC(=O)c1ccccc1NC(=S)NC(=O)CCc1ccccc1	7	68*	47*	11	60*	71*	18	91*
CC(Sc1ncc(C(F)(F)F)cc1Cl)C(=O)NC(N)=O (centres undefined)	3	-25	39*	10	0	-14	0	-2
Nc1nc(CCl)nc(Nc2ccc3ccccc3c2)n1	24	-59	100*	23	47*	/	9	99*
O=C(OCn1ncc(Cl)c(Cl)c1=O)c1ccc(F)cc1	2	-19	32*	-22	14	97*	9	97*
O=C(Nc1ccccc1-c1ccccc1)C(=O)Nc1ccccc1-c1ccccc1	-3	-5	-2	-9	2	/	/	/
Cc1ccc(Nc2nc(-c3ccc(O)c(O)c3)cs2)nc1	17	-1	92*	-216	-3	6	95*	99*
CN(CCc1ccccc1)C(=O)CCc1nnc(Cc2ccc3c(c2)OCO3)o1	/	-31	/	-2	-7	/	/	/
CCOc1ccccc1-c1nc(CN2CCN(C(=O)c3ccco3)CC2)c(C)o1	/	-5	/	21	-9	/	/	/
O=C(CCl)Nc1ccc(N=Nc2ccccc2)cc1	2	-107	28*	-63	-5	-31	19	94*
COc1ccccc1CC(=O)O/N=C(\N)Cc1cccc2ccccc12	8	0	34*	7	6	9	-6	-5
SMILES	BaF3 parental	KLF5 inhibitor	Ba/F3 V617F tox	aSyn UTR inh	IEC-6 tox	APP transl inh	BaF3 parental 2	JAK2V617F conf
O=C(O[C@@H]1OC2COC(=O)c3cc(O)c(O)c(O)c3-c3c(cc(O)c(O)c3O)C(=O)O[C@@H]([C@H]1O)[C@@H]2O)c1cc(O)c(O)c(O)c1	9	-20	48*	-4	7	12	-3	-7
COc1ccc(-c2cc(-c3cc(C)ccc3O)[nH]n2)cc1	10	-60	32*	-249	-3	-62	25	80*
COc1ccccc1-c1nnc(Sc2nc([N+](=O)[O-])nn2C)o1	19	-42	60*	-83	14	/	6	87*
CCOCCCNC(=S)NCCCNc1nc2c(C)cc(C)cc2cc1C#N	6	-17	4	/	-1	11	/	/
COc1ccc(-n2nnnc2SCC(=O)c2ccc(O)c(O)c2)cc1	6	-34	52*	-10	9	-2	-1	79*
CC(=O)c1ccc(N/C=C/C(=O)c2ccc(Br)cc2)cc1	/	-71	/	-226	-1	/	/	/
COc1cc(OC)c(OC)cc1/C=N/Nc1nc2ccccc2[nH]1	5	-25	3	-2	10	/	/	/
NC(=O)c1ccsc1NC(=O)CS(=O)(=O)c1ccc(F)cc1	/	/	/	-21	/	/	/	/
CNC(=O)c1nnsc1S(=O)(=O)c1ccc(Cl)cc1	8	16	91*	-26	48*	95*	68*	98*
COCc1ccc(C(=O)NC2CCCc3c2cnn3-c2cc(C)cc(C)c2)s1 (centres undefined)	/	-24	/	4	7	/	/	/
CCOC(=O)c1cnc2ccc(OCC)cc2c1NCc1ccccc1	-5	-37	24*	-10	12	8	5	31*
Nc1ccc2nn(-c3ccccc3)nc2c1	1	-11	-4	/	-2	-93	/	/
CCOC(=O)N1CCN(c2c(F)cc3[nH]c(=S)[nH]c3c2Br)CC1	12	-27	28*	13	6	15	7	25*
CCC1CCCCN1C(=O)Cn1c(=O)n(CCCC(=O)NCc2ccco2)c(=O)c2sccc21 (centres undefined)	/	-10	/	14	5	/	/	/
Cc1nnn(-c2nonc2N)c1C(=O)NNC(=O)c1ccc(Cl)c(Cl)c1	8	20	2	11	0	6	/	/
O=C(COC(=O)c1ccncc1)Nc1cc(Cl)ccc1Cl	4	-12	45*	20	-3	18	-5	-1
O=C(NCC(c1ccco1)N1CCc2ccccc2C1)c1ccc(Br)cc1 (centres undefined)	/	/	/	-7	/	/	/	/
Cc1nc(Nc2ccc3c(c2)OCCO3)c2oc3ccccc3c2n1	7	-43	59*	-26	20	-15	-5	3
Cc1[nH]c(C)c(C(=O)/C=C/c2ccc([N+](=O)[O-])cc2)c1C	/	-46	/	-232	4	/	/	/
CN1C(=O)CSC1=S	/	-28	/	-6	6	/	/	/
CCn1cc(C(=O)NCc2ccco2)c(=O)c2ccc(C)nc21	/	-8	/	12	0	/	/	/
CC(=O)Oc1ccc(OC(C)=O)c(SCCCCCCl)c1	4	-28	85*	-60	1	83*	102*	97*

Screening results from PubChem BioAssay.
